For 23 molecules, outcome and AC50 results are on record in PubChem BioAssay (EPA / NIEHS).

By AC50 is commonly meant the concentration giving half of the maximal activity seen.

Records with an inconclusive call do not appear. Active and inactive are the calls of the source. The calls were made as follows: active = hit-call score of the fitted dose curve at least 0.9, where 1 is the maximum; inconclusive = response in the unintended direction; inactive = score below 0.9. Peptide text beside a SMILES is read from it.

Test [1] deals with human Peroxisome Proliferator-activated Receptor delta (PPARd), PPARD (gene 5467) (UniProt Q03181). Briefly: ATG_PPARd_TRANS: Attagene TRANS-FACTORIAL HepG2 Assay for human Peroxisome Proliferator-activated Receptor delta (PPARd) (AID 2283002). In outline:
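Measured quantity: GAL4-UAS reporter transcript induction in HepG2 after 24 h chemical dosing, with NR-Gal4 chimeras supplied by transient transfection. Detection by RT-PCR and capillary electrophoresis; upward fit against DMSO.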

Test [2] addresses Retinoic acid receptor alpha (Homo sapiens) (UniProt P10276). Briefly: ATG_RARa_TRANS: Attagene TRANS-FACTORIAL HepG2 Assay for human Retinoic Acid Receptor alpha (RARa) (AID 2283005). In short, it runs like this: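 HepG2 cells transiently transfected with multiple reporter units expressing chimeric RARα-GAL4 fusion, with GAL4-UAS-driven reporters. After 24 h compound exposure, reporter mRNA induction quantified by RT-PCR and capillary electrophoresis with fluorescent labeling; gain-of-signal fitted relative to DMSO control.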

The target of test [3] is Nuclear receptor subfamily 1 group I member 2 (Homo sapiens) (UniProt O75469). Briefly: ATG_PXR_TRANS: Attagene TRANS-FACTORIAL HepG2 Assay for human Pregnane X Receptor (PXR) (AID 2283008). In outline:
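Trans-factorial format: exogenous NR-Gal4 fusion activity, not endogenous factor, in transfected human HepG2 liver cells. After 24 h dosing, RNA isolated, reverse-transcribed, amplified and resolved by capillary electrophoresis; induction scored versus DMSO.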

In test [4] the target is human Retinoic Acid Receptor gamma (RARg), RARG (gene 5916) (UniProt P13631). Nature of the test: ATG_RARg_TRANS: Attagene TRANS-FACTORIAL HepG2 Assay for human Retinoic Acid Receptor gamma (RARg) (AID 2283009). In short, it runs like this:
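Gain-of-signal relative to DMSO is reported from fluorescent capillary electrophoresis of RT-PCR reporter products. These came from HepG2 cells expressing transfected RARg-GAL4 chimeras with UAS reporters, harvested 24 h after dosing.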

The target in test [5] is human RAR-related Orphan Receptor gamma (RORg), RORC (gene 6097) (UniProt P51449). Briefly: ATG_RORg_TRANS: Attagene TRANS-FACTORIAL HepG2 Assay for human RAR-related Orphan Receptor gamma (RORg) (AID 2283011). In short, it runs like this: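 Readout: reporter transcript induction (RT-PCR, fluorescent primer extension, capillary electrophoresis) after 24 h compound exposure of transiently transfected HepG2 cells carrying a RORg-Gal4 chimera and GAL4-UAS reporters; DMSO served as baseline, with increasing signal fitted.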
Chain of human RAR-related Orphan Receptor gamma (RORg), RORC (gene 6097) (P51449 whole entry, looked up, the tested form may be a part): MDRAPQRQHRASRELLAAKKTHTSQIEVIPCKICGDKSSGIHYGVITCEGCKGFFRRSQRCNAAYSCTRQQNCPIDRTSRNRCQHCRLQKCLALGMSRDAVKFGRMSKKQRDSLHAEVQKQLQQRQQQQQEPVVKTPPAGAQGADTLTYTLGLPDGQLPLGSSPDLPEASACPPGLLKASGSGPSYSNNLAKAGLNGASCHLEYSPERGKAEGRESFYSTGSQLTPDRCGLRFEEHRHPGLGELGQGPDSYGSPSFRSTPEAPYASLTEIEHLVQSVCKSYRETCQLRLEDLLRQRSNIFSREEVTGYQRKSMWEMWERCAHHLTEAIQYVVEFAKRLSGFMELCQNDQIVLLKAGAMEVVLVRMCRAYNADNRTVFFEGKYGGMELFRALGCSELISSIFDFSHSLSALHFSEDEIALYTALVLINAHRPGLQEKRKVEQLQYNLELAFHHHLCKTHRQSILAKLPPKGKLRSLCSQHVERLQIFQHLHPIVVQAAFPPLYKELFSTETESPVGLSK

The target in test [6] is Retinoic acid receptor RXR-alpha (Homo sapiens) (UniProt P19793). Briefly: ATG_RXRa_TRANS: Attagene TRANS-FACTORIAL HepG2 Assay for human Retinoid X Receptor alpha (RXRa) (AID 2283012). In short, it runs like this:
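Chimeric NR-GAL4 trans-activation in HepG2, 24 h treatment; reporter transcripts quantified by fluorescence on capillary electrophoresis, analysed for upward change from DMSO.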

For test [7], the target named is human Retinoic Acid Receptor beta (RARb), RARB (gene 5915) (UniProt P10826). Nature of the test: ATG_RARb_TRANS: Attagene TRANS-FACTORIAL HepG2 Assay for human Retinoic Acid Receptor beta (AID 2283004). In short, it runs like this: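 HepG2 cells transiently transfected with multiplexed GAL4-UAS reporter units expressing chimeric NR–Gal4 fusions; 24 h compound exposure. Reporter mRNA quantified by RT-PCR, 6-FAM labelling, HpaI digestion and capillary electrophoresis; gain-of-signal fitted against DMSO baseline.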
Chain of human Retinoic Acid Receptor beta (RARb), RARB (gene 5915) (P10826 whole entry, looked up, the tested form may be a part): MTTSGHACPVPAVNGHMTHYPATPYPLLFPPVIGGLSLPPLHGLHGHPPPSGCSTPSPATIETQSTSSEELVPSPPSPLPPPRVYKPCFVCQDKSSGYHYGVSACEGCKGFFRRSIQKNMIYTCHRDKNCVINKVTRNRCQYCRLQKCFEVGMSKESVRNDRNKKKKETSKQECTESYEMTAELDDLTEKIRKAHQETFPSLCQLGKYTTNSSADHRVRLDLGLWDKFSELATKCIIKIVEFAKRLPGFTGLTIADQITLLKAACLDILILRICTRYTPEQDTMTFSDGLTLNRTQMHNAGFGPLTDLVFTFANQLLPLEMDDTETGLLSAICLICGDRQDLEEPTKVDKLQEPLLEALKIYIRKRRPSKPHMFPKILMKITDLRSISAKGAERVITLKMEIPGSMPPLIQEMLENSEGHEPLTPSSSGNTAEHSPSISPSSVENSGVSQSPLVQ

Test [8] addresses human Thyroid Receptor alpha (THRa1), THRA (gene 7067) (UniProt P10827). Briefly: ATG_THRa1_TRANS: Attagene TRANS-FACTORIAL HepG2 Assay for human Thyroid Receptor alpha (THRa1) (AID 2283014). In outline:
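HepG2 cells transiently transfected with multiplexed GAL4-UAS reporter units for exogenous chimeric THRa1-Gal4; reporter mRNA measured 24 h after dosing by RT-PCR, 6-FAM labelling, HpaI digestion and capillary electrophoresis. Gain-of-signal fitted versus DMSO baseline.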

In test [9] the target is Peroxisome proliferator-activated receptor gamma (Homo sapiens) (UniProt P37231). Briefly: ATG_PPARg_TRANS: Attagene TRANS-FACTORIAL HepG2 Assay for human Peroxisome Proliferator-activated Receptor-gamma (PPARg) (AID 2283007). In outline:
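Gain-of-signal endpoint relative to DMSO, derived from reporter mRNA levels quantified by RT-PCR and capillary electrophoresis. Cells were HepG2 transiently expressing a chimeric NR-Gal4 construct with GAL4-UAS reporters, exposed to chemicals for 24 h.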

For test [10], the target named is human Retinoid X Receptor beta (RXRb), RXRB (gene 6257) (UniProt P28702). Nature of the test: ATG_RXRb_TRANS: Attagene TRANS-FACTORIAL HepG2 Assay for human Retinoid X Receptor beta (RXRb) (AID 2283013). In short, it runs like this: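 After a 24 h incubation with test chemical, transfected HepG2 cells carrying NR-Gal4 fusions and GAL4-UAS reporter transcription units yield RNA whose reporter cDNA is FAM-labelled, HpaI-cut and sized by capillary electrophoresis; increases over DMSO are scored.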

Test [11] addresses human RAR-related Orphan Receptor beta (RORb), RORB (gene 6096) (UniProt Q92753). Nature of the test: ATG_RORb_TRANS: Attagene TRANS-FACTORIAL HepG2 Assay for human RAR-related Orphan Receptor beta (RORb) (AID 2283010). In short, it runs like this:
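Multiplexed transcription-factor reporter assay: HepG2 cells transiently carrying NR-Gal4/GAL4-UAS constructs, 24 h treatment, mRNA quantified by RT-PCR plus capillary electrophoresis fluorescence; activity scored as induction over DMSO.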

Chain of Nuclear receptor subfamily 1 group I member 2 (Homo sapiens) (O75469 whole entry, looked up, the tested form may be a part): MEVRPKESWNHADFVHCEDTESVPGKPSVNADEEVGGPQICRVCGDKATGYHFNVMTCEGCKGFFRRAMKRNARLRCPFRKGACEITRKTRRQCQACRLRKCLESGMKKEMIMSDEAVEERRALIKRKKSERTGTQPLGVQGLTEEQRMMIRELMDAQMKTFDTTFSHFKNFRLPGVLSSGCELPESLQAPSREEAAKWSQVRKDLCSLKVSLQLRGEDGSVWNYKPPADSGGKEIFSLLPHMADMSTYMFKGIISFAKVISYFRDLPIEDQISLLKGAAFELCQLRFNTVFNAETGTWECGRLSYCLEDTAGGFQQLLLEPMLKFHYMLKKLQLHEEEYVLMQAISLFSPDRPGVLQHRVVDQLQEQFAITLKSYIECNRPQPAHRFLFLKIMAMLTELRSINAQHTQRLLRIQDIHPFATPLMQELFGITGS
Chain of human Retinoic Acid Receptor gamma (RARg), RARG (gene 5916) (P13631 whole entry, looked up, the tested form may be a part): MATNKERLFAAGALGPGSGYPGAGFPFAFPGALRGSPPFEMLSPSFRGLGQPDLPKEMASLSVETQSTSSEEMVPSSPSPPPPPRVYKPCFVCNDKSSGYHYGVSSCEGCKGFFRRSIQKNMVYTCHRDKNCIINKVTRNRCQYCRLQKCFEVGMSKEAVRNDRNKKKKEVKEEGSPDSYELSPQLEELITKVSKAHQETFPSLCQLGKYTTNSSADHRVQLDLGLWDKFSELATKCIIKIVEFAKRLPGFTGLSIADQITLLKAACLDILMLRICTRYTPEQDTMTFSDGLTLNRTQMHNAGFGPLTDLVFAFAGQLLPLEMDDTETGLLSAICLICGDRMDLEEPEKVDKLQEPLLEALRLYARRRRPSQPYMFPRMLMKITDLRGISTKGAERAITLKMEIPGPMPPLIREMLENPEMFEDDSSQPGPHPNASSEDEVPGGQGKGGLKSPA
Chain of human Thyroid Receptor alpha (THRa1), THRA (gene 7067) (P10827 whole entry, looked up, the tested form may be a part): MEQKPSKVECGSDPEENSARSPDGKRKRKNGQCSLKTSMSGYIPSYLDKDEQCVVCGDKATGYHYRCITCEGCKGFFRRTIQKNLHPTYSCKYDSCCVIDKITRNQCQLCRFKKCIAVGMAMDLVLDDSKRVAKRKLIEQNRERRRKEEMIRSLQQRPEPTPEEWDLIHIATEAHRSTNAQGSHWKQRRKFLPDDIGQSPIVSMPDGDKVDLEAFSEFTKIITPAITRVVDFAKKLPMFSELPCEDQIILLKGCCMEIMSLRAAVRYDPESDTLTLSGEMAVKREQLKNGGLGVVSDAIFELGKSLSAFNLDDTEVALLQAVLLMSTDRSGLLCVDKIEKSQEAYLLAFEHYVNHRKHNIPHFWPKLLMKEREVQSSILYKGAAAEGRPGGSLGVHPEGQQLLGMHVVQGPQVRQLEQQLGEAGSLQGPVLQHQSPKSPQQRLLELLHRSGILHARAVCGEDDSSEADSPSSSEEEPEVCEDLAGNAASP
Chain of Peroxisome proliferator-activated receptor gamma (Homo sapiens) (P37231 whole entry, looked up, the tested form may be a part): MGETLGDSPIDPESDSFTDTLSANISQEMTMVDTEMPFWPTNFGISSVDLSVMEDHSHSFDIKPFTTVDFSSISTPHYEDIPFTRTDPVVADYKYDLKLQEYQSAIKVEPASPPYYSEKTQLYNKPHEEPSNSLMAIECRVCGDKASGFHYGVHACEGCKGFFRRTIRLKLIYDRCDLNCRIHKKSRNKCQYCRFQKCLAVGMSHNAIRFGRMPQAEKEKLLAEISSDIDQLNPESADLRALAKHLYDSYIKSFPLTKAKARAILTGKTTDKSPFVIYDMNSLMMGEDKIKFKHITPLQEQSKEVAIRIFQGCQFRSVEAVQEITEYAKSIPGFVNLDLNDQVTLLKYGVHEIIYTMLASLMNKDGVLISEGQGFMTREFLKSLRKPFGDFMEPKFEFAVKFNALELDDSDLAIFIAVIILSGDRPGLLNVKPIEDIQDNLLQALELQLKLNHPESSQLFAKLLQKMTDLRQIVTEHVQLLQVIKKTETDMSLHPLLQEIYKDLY
Chain of human Peroxisome Proliferator-activated Receptor delta (PPARd), PPARD (gene 5467) (Q03181 whole entry, looked up, the tested form may be a part): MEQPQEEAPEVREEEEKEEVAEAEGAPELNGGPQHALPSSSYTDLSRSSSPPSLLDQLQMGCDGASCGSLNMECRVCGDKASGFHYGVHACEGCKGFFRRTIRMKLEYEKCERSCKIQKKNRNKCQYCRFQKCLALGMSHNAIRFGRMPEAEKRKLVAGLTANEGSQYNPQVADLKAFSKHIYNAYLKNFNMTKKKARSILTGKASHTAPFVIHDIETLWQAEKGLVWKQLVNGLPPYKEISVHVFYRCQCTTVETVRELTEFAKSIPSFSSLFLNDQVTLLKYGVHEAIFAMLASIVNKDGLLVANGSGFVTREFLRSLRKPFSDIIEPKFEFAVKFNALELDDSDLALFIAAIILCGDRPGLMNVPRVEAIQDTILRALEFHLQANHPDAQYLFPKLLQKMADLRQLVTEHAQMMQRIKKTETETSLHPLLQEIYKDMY
Chain of human RAR-related Orphan Receptor beta (RORb), RORB (gene 6096) (Q92753 whole entry, looked up, the tested form may be a part): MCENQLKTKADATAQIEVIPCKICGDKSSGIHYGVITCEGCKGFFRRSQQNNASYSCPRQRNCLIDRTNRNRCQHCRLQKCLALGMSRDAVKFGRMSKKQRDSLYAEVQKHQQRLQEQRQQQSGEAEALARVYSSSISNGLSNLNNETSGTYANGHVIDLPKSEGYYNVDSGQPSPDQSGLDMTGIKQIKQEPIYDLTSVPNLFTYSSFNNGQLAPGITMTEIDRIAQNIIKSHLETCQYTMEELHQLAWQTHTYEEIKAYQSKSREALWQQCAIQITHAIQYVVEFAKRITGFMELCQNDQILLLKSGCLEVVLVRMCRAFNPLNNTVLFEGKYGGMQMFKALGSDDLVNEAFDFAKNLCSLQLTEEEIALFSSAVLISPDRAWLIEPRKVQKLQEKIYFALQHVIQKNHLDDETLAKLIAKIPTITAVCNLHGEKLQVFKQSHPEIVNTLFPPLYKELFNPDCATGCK
Chain of Retinoic acid receptor RXR-alpha (Homo sapiens) (P19793 whole entry, looked up, the tested form may be a part): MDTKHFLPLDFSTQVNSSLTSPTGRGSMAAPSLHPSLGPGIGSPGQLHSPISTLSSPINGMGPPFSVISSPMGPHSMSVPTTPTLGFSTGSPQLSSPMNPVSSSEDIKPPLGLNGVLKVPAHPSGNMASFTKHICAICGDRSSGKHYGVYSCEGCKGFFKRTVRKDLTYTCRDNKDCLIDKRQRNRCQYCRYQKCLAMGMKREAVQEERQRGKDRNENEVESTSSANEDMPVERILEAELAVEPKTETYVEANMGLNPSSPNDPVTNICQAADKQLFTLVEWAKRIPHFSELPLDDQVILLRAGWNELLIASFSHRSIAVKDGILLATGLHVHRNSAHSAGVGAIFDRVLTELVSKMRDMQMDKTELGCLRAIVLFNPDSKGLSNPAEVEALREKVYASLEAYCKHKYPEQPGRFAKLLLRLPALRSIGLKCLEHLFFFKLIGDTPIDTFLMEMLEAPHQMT
Chain of Retinoic acid receptor alpha (Homo sapiens) (P10276 whole entry, looked up, the tested form may be a part): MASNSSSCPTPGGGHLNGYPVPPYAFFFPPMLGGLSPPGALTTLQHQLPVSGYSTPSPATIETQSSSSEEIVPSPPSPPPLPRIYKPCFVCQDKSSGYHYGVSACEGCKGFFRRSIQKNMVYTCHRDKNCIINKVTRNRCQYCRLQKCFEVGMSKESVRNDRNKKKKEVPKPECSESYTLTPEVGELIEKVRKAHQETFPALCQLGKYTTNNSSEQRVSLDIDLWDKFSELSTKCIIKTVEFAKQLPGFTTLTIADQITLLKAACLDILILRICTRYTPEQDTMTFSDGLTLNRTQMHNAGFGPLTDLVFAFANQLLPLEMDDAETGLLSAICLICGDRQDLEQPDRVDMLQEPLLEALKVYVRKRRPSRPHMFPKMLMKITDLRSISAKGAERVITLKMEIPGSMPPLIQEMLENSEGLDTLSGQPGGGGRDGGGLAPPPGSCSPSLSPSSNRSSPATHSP

For the molecule `CC(=O)OC1CCCCC1`, the call in [1], in test [2], in [3], in test [4], in test [5] and in test [6] was inactive.

On to `CC(C)(O)Cc1ccccc1`, for which the result in [1], in test [7], in [2], in test [3], in [5] and in [8] was inactive.

Consider `N#Cc1ccc(C(c2ccc(C#N)cc2)n2cncn2)cc1`, for which the outcome in [1], in [9], in test [3], in [4], in [6] and in [10] was inactive.

Regarding `CC(C)c1ccc2ncccc2c1`, the call in [1], in [7], in test [2], in test [4], in test [6] and in test [10] was inactive. In [8], the result was inactive. The concentration at half-maximal activity (AC50) in [3] was 21.4 µM (active).

With `O=C(O)c1cc(O)c2ccccc2c1O`, the call in [1], in test [4], in [11], in [6], in test [10] and in [8] was inactive. Further, the AC50 in test [9] is 9.25 µM (active); in [3], 2.31 µM (active).

As to `CCOC(=O)CC(=O)c1ccccc1`, the call in test [1], in test [9], in test [3] and in test [5] was inactive.

With `CCCCCCCCCCCCCc1ccccc1`, the result in test [1], in test [9], in [3], in test [5], in test [6] and in test [10] was inactive. For the same molecule, the molecule was called inactive in test [8].

As to `O=C(O)CCCC(=O)O`, the molecule was called inactive in test [1], in test [9] and in [3].

In the case of `CCCC1CCCC(=O)O1` (centres undefined), the outcome in [1], in [7], in test [3], in test [6], in test [10] and in test [8] was inactive. In [9], the AC50 is 23.4 µM (active).

Consider `CCCCC(CC)COC(=O)/C=C/c1ccc(OC)cc1` (centres undefined), for which the molecule was called inactive in [1], in test [7], in test [2], in test [9], in [3] and in [11]. Besides, the result in test [5], in test [6], in [10] and in test [8] was inactive.

With `CC1=CP(=O)(c2ccccc2)CC1` (centres undefined), the result in test [1], in test [2], in [3], in test [4], in test [5] and in test [6] was inactive. The outcome in test [10] and in test [8] was inactive.

With `C=CC(C)(O)CC/C=C(\C)CC` (centres undefined), the result in test [1], in test [7], in test [2], in [9], in test [4] and in test [6] was inactive. In addition, the outcome in test [10] was inactive. For the same molecule, in [3], the AC50 was 6.12 µM (active).

For the molecule `CC(C=O)c1ccccc1` (centres undefined), the molecule was called inactive in test [1], in [9], in [11], in test [6] and in test [10]. In test [3], the AC50 is 5.82 µM (active).

Take `CC(C)(CO)COC(=O)C(C)(C)CO`: the outcome in test [1], in test [7], in [3], in test [11] and in test [8] was inactive.

Consider `CC(=O)OCc1ccccc1`, for which the result in [1], in test [7], in test [9], in [3], in [11] and in [6] was inactive. The molecule was called inactive in [10].

As for `COC(=O)[C@H](Cc1ccccc1)NC(=O)[C@@H](N)CC(=O)O` (H-Asp-Phe-OMe), the molecule was classed as inactive in test [1], in test [7], in [2], in test [9], in test [3] and in test [4]. For the same molecule, the result in test [8] was inactive.

Take `OCCCc1ccccc1`: the call in test [1], in [2], in [9], in [3], in test [4] and in test [6] was inactive. For the same molecule, in test [10], the call was inactive.

`Cc1cc(C)n(CO)n1`: the call in [1], in [7], in test [9], in test [5] and in [10] was inactive.

Consider `COc1cc(O)c(C(=O)c2ccccc2)cc1S(=O)(=O)O`, for which the molecule was called inactive in test [1], in [9], in [3], in [6] and in test [10].

As to `CCOC(=O)c1ccc(C)cc1`, the result in [1], in test [9], in test [4], in test [6] and in [10] was inactive.

With `CCCCC(=O)O`, the outcome in [7], in test [2] and in test [4] was inactive.

On to `CC(C)c1ccc(O)c(C(C)C)c1`, for which the molecule was classed as inactive in test [7], in test [9] and in [4]. In addition, the AC50 was 6.58 µM (active) in test [3], 54.6 µM (active) in [6] and 9.23 µM (active) in test [10].

On to `CCCCNC(=S)NCCCC`, for which the result in test [7], in test [9], in test [3], in test [4], in test [5] and in test [10] was inactive. Also, the molecule was classed as inactive in test [8].
